Screening results (PubChem BioAssay)
Rce1 inhib: inhibitors of yeast Ras-converting enzyme; Q03530; yeast membranes, quenched prenylated peptide cleavage fluorescence; calls only; 290,000 tested, 0.27% active; AID 2563;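 active = fall in fluorescence gain of 50% or more versus controls, with final raw signal at or below 3038400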
Efflux pump inh: antifungal efflux pump inhibition, Nile Red retention; inhibition, % at 10 µM; 330,000 tested, 0.44% active; S. cerevisiae Candida pump triplex;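 active = plate passing quality check with inhibition over a set limit, or well fluorescence over plate mean plus 4 SD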;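 note: Nile Red retained in pooled yeast measured as flow cytometry median fluorescence; higher means more Nile Red kept so more efflux inhibition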
Rtt109 HAT inh: inhibitors of Candida albicans Rtt109/Vps75 histone acetyltransferase | Q5AAJ8 | purified Rtt109/Vps75, ThioGlo CoA-SH fluorescence, 4 h | inhibition, % at 34.9 µM | 330,000 tested, 0.16% active | AID 540336;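 active = inhibition of at least 50% in every replicate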
HDAC3 inhib: blocks human histone deacetylase 3; O15379; recombinant HDAC3, fluorogenic peptide/trypsin coupled, fluorescence; inhibition, % at 8.3 µM; 320,000 tested, 0.15% active; AID 2718; in the data active = inhibition above about 26%, passing the limit was not always enough
Target sequence (O15379 whole entry, looked up): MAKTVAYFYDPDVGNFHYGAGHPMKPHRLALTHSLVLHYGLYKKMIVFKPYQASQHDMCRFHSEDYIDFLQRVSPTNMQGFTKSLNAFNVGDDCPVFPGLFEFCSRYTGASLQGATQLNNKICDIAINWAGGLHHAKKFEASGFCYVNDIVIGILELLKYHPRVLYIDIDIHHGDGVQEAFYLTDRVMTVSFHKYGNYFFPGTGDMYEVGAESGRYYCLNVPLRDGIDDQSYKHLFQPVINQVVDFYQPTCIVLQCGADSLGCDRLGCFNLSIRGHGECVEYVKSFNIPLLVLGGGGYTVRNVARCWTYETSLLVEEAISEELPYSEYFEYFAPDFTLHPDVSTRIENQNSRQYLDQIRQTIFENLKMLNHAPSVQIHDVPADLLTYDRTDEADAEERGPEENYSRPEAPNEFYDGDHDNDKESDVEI
ALR inh: blocks human ALR sulfhydryl oxidase activity | purified ALR, DTT oxidation, H2O2 HRP-luminol luminescence | inhibition, % (test concentration not listed) | 290,000 tested, 3.8% active | AID 485317 | P55789;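 active = mean replicate inhibition above about 79%, with every replicate also reaching it, limit read from the data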
GRK2 inh: inhibitors of human GRK2 displacing RNA aptamer; P25098; bead flow cytometry, FAM-aptamer displacement from GRK2; inhibition of aptamer binding, % at 10 µM; 330,000 tested, 0.59% active;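 active = inhibition of aptamer binding above 40%, roughly 3 SD of noise, on plates passing a quality check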;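 note: median bead fluorescence of bound FAM aptamer so fluorescent compounds give negative values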
Large screens that a line does not name were inactive. Sampled rows, rich in hits. Any-hit rate of the full collection: about 4.5%.

S=c1[nH]c(-c2ccc(Cl)cc2)cs1	ALR inh 97.1
O=C(COc1ccccc1)Nc1cccc(-c2nc3cc4ccccc4cc3[nH]2)c1	Rce1 inhib active
Cc1ccc(C2(c3ccc(C)cc3)NC(=O)N(CC(N)=O)C2=O)cc1	none
O=S(=O)(c1cccc2ccccc12)N1CCC2CC1c1cc(Cl)ccc12 (stereo not drawn)	none (no result: Rce1 inhib, Efflux pump inh, HDAC3 inhib, ALR inh, GRK2 inh)
COc1cc(-c2nc3cnccn3c2Nc2ccc3c(c2)OCCO3)ccc1O	ALR inh 98.7
CC1CCC/C(=N/Nc2nc3ccccc3s2)C1 (stereo not drawn)	ALR inh 96.7
O=C(CNCC1CCCCC1)Nc1ccc(N2CCCCC2)cc1	ALR inh 97.9 (no result: Rtt109 HAT inh)
COc1ccc(NC(=O)c2cc3c(s2)CCC3)cc1S(=O)(=O)N1CCOCC1	ALR inh 98.6
NC(=O)c1ccccc1NC(=O)Nc1ccc(F)c(Cl)c1	none (no result: ALR inh)
O=C(Nc1ccnc(-c2cccnc2)n1)c1ccccc1Cl	none
O=C(O)c1ccc(NNC(=S)Nc2cc(C(F)(F)F)ccc2Cl)cc1	none
S=c1[nH]nc(-c2ccc(Cl)cc2Cl)n1-c1ccc(Cl)cc1	ALR inh 94
O=C1NN(c2cccc(Br)c2)C(=O)/C1=C\c1ccc(O)cc1	ALR inh 98
CCN(CC)c1ccc(/C=N/NC(=O)c2nnn(-c3nonc3N)c2-c2ccc(C)cc2)cc1	none
Cc1cccc(CC(=O)N2CCN(C(=O)c3ccco3)CC2)c1	none
Cc1nc2c(C(=O)NCCC(C)C)c[nH]n2c(=O)c1Cl	ALR inh 95
O=C(CNC(=O)c1ccccc1Cl)N/N=C/c1ccc2c(c1)OCO2	none
Cc1ccccc1CSCc1ccc(C(=O)NCCCN2CCOCC2)o1	ALR inh 98
Cc1cccc(N2CCN(C(=O)CCNS(=O)(=O)c3cccs3)CC2C)c1 (stereo not drawn)	ALR inh 93
Cn1c(SCC(=O)Nc2ccc(Br)cc2)nc(O)cc1=O	ALR inh 99
Cc1ccc(Cl)cc1N1CCN(S(=O)(=O)c2cc3c(cc2C)NC(=O)CO3)CC1	none
CN(C)c1nc(NNC(=O)c2ccccc2)nc(N(C)C)n1	none (no result: Rce1 inhib, Efflux pump inh, HDAC3 inhib, ALR inh, GRK2 inh)
CC(=O)c1cccc(NC(=O)CSc2nc(=O)n(CCCN3CCOCC3)c3c2CCC3)c1	ALR inh 97.8
CCN(CC)c1ccc(C(=O)n2cnc3ccccc32)cc1	none (no result: ALR inh)
CCN(CC)CCNC(=S)NC(=O)c1cn(-c2ccccc2)nc1-c1ccc(OC)cc1	none
CC(/C=N\NC(=O)CN1CCN(S(=O)(=O)c2ccc(C)cc2)CC1)=C\c1ccccc1	Rce1 inhib active (no result: ALR inh)
CN(Cc1ccccc1)C(=O)c1[nH]cnc1C(=O)N[C@@H](CCCCNC(=O)OC(C)(C)C)C(=O)OC(C)(C)C	none (no result: Efflux pump inh, GRK2 inh)
Cc1cc(-n2cnc(-c3cn[nH]c3C)n2)no1	none
Cc1cccc(NC(=O)CN2CCN(C(=O)c3cnn(Cc4ccccc4)c3)CC2)c1C	none (no result: Rce1 inhib, ALR inh)
CN(C)CCCn1c2c(c(SCC(=O)Nc3ccc4c(c3)OCCO4)nc1=O)CCC2	ALR inh 98.8
O=[N+]([O-])c1cc(Cc2ccccc2)cc(C=Nc2ccc(N3CCOCC3)cc2)c1O	ALR inh 97.4
Oc1ccc(-c2nc3cnccn3c2Nc2ccc3c(c2)OCCO3)cc1	ALR inh 98.9
Clc1cc(NCc2cccs2)ccc1N1CCOCC1	ALR inh 97
Cc1cc(=O)n2cc(-c3ccccc3)nc2[nH]1	ALR inh 87.2
CSc1cccc(NC(=O)c2ccc(NC3=NC4CS(=O)(=O)CC4S3)cc2)c1 (stereo not drawn)	ALR inh 98.6
COC(=O)C1=C(C)NC(=S)NC1c1ccc(-c2cc(Cl)ccc2Cl)o1 (stereo not drawn)	none
CN(C)c1ccc(C(=O)n2nnc3ccccc32)cc1	HDAC3 inhib 91
O=C(O)c1cc(N2C(=O)C3C4C=CC(C4)C3C2=O)ccc1N1CCOCC1 (stereo not drawn)	none
COc1cc(NCCC(=O)c2cccs2)c(OC)cc1Cl	ALR inh 100
